Compound activity from PubChem.
FBW7 act = FBW7 E3 ligase activators, primary screen, biochemical, AlphaScreen, human; F-box/WD repeat-containing protein 7 (Homo sapiens), Q969H0; AlphaScreen FBW7–phospho-cyclin E peptide binding, activator screen; normalized activity (activation), % at 26.1 µM; 650,000 tested, 0.13% active; AID 1259310, 2017; in the data active = normalized activity above about 1.9%;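 also: purified mutant Fbw7 with reduced substrate affinity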
Target sequence (Q969H0 whole entry, looked up): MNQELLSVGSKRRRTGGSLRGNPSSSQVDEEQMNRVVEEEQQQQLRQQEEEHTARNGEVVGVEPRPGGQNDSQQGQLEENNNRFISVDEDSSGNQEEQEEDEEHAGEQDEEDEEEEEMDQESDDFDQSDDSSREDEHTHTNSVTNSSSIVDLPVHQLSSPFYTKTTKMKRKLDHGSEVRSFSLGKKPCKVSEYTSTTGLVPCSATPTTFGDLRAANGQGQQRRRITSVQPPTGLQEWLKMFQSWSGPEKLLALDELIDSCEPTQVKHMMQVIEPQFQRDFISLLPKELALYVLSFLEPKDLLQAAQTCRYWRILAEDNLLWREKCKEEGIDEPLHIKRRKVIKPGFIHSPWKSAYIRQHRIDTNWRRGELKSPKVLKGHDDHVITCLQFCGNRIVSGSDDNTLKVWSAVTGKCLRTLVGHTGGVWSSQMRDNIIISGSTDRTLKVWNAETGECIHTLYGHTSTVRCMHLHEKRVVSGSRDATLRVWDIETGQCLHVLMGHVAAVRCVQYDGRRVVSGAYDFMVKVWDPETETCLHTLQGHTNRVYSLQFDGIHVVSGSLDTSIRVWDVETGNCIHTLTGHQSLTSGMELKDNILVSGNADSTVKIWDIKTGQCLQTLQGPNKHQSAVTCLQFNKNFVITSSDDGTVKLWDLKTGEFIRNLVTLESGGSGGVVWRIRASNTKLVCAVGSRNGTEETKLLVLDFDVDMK
TEAD-YAP inh = TEAD-YAP interaction inhibition, primary screen, TEAD-YAP interaction inhibitor project, luminescence, HEK-TIYL cells | TEAD-Gal4/YAP UAS-luciferase luminescence | 640,000 tested, 1.4% active | AID 1259422, 2018 | inhibition, % at 9.12 µM; in the data active = inhibition above about 32%;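 also: 0% = median of test compound wells and 100% = reference inhibitor wells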
GPR151 activ = activators of human GPR151, primary screen, cell-based, PathHunter beta-arrestin, luminescence | G-protein coupled receptor 151 (Homo sapiens), Q8TDV0 | PathHunter beta-arrestin GPR151 cells | activation, % at 11.2 µM | 650,000 tested, 1% active; in the data active = activation above about 4.9%;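 also: 0% = median of compound wells and 100% = cells with positive control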
MITF primary = MITF inhibitors, primary screen, biochemical, AlphaScreen, human; 650,000 tested, 0.91% active; Microphthalmia-associated transcription factor (Homo sapiens), O75030; inhibition, % at 2.6 µM; AID 1259374, 2018; AlphaScreen MITF homodimerization, bead proximity signal; in the data active = inhibition above about 50%;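 also: 0% = vehicle wells with protein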
* = called active by the depositor. Most compounds without a hit are left out; they make up all but 3.5% or so of the library.

SMILES	FBW7 act	TEAD-YAP inh	GPR151 activ	MITF primary
CCNc1nc(Oc2ccc(=O)[nH]n2)nc(SC)n1	0.1	1.8	0.6	8.4
COc1cc(C(=O)NN=C(C2CC2)C2CC2)cc(OC)c1OC	0.0	58.8*	-0.6	-4.5
CC1Cc2ccccc2N1C(=O)CSc1nnc(CSc2ncccn2)n1C (stereo not given)	0.0	8.7	-0.1	-7.6
CCCN(CCC)S(=O)(=O)c1ccc(NS(C)(=O)=O)cc1	-0.2	-1.2	-0.2	-0.4
CCN1/C(=C\c2c(O)c(=O)c2=O)Sc2ccccc21	0.0	-5.1	-1.0	11.3
Cc1ccc2c(c1)C(C)CC(C)(C)N2C(=O)CN1CCN(C)CC1 (stereo not given)	-0.4	-2.5	2.3	-3.7
Cc1ccccc1-n1nc2c(c1NC(=O)CCC1CCCC1)CS(=O)(=O)C2	0.0	-4.8	-0.1	-1.7
CC1CCN(Cc2nnnn2CCCC(=O)NCC2OCCc3ccccc32)CC1 (stereo not given)	-0.1	-0.7	-0.7	-3.5
Nc1c(C(=O)NCCc2ccccc2)sc(=S)n1-c1cccc(C(F)(F)F)c1	0.0	2.7	-0.1	-6.0
CCc1ccc(C(=O)/C=C/Nc2ccccc2O)cc1	0.0	38.6*	-4.3	2.0
CC(C)Cc1nc(C(N)=O)c2[nH]c(=O)n(-c3cccc(F)c3)c2n1	0.7	5.6	-0.2	2.8
COc1ccc(-c2ncc(C(N)=O)s2)cc1	0.0	49.1*	-7.1	-5.7
COc1ccc(OC)c(NC(=O)c2c(Cl)nc(Cl)c(Cl)c2Cl)c1	0.1	64.4*	-1.4	-5.2
CC(c1ccco1)N(C)Cc1ccc(C(=O)NCc2ccc3c(c2)CCCN3C)c(=O)[nH]1 (stereo not given)	-0.2	-0.5	1.3	12.2
Cn1ncc2c(Nc3ccc(Cl)cc3Cl)ncnc21	0.0	1.9	0.7	12.5
CCOC(=O)C1=C(C)N=c2s/c(=C\c3ccc(-c4ccc([N+](=O)[O-])cc4OC)o3)c(=O)n2C1c1ccccc1Cl (stereo not given)	-0.1	-9.8	0.4	3.0
Oc1c(I)cc(I)c2cccnc12	-0.4	52.1*	0.2	13.6
CCN(CC)C(=O)c1cc([N+](=O)[O-])cc([N+](=O)[O-])c1N	-0.1	-4.7	-1.2	-16.4
COc1cccc(C(=O)/C=C/Nc2ccc(F)cc2F)c1	0.2	71.0*	-4.2	9.0
Cc1cccnc1NC(c1ccc([N+](=O)[O-])cc1)c1ccc2cccnc2c1O (stereo not given)	-1.9	69.6*	-1.4	48.5
CN(C)S(=O)(=O)N1CCC(Oc2ccc(C(=O)NC3CCCCC3)cc2)CC1	0.0	-14.3	-0.7	-0.8
O=C(O)c1cccc(NC(=O)c2ccc(-c3ccccc3)cc2)c1	0.1	41.2*	2.8	-3.7
COc1ccc(NC(=O)c2ccccn2)cc1	-0.1	50.9*	-6.2	-7.3
COc1cc(C(=O)OCC(=O)NC(C)C)c([N+](=O)[O-])cc1OC	0.3	5.8	-1.6	9.3
CC(=O)Oc1ccc(C(=O)Nc2cccc(F)c2)cc1	0.1	-40.6	-3.6	-7.1
SMILES	FBW7 act	TEAD-YAP inh	GPR151 activ	MITF primary
CC(C)(C)NC(=O)CSc1nc(-c2ccccc2)cs1	0.3	61.8*	1.7	-19.1
O=C(CCc1nnc(C2(c3ccc(Cl)cc3)CCC2)o1)NCCCc1cccnc1	0.0	-18.4	-1.5	-4.5
COCCN1C(=O)C(=O)/C(=C(\O)c2ccccc2)C1c1ccc(F)cc1 (stereo not given)	-0.1	-3.8	1.5	-1.6
Cc1cnc(Nc2cnccn2)nc1NCc1cccc(C(F)(F)F)c1	-0.1	46.4*	1.8	7.5
Cn1c(Nc2nc(NC3CC3)c3ncn(-c4ccccc4)c3n2)nc2ccccc21	-0.2	46.5*	-0.1	13.4
Cc1cc(C(F)(F)F)nn1CC(=O)Nc1sc2c(c1C#N)CCC(C)C2 (stereo not given)	0.3	6.5	0.3	13.6
c1ccc2oc(-c3ccc(-c4nc5ccccc5o4)cc3)nc2c1	0.1	1.6	-1.0	7.1
O=[N+]([O-])c1cc(CN2CCN(c3cccc(C(F)(F)F)c3)CC2)c2cccnc2c1O	-0.1	20.4	-0.6	99.8*
Nn1c(Cc2ccccc2F)nnc1SCc1cc(=O)oc2cc(O)c(O)cc12	-0.7	6.2	-0.7	95.2*
COc1c(O)cc2c(c1O)[C@@H]1O[C@H](CO)[C@@H](O)[C@H](O)[C@H]1OC2=O	-0.2	-6.7	-1.8	4.2
CCOC(=O)c1c(N)sc(C(=O)OC)c1CC(=O)OC	0.1	6.6	2.2	0.4
